The record followed here is PubChem BioAssay AID624156 (Broad Institute, 2012).

The structures appear in SMILES notation. The campaign covered roughly 46,000 compounds. About 900 (2%) were called active. Inconclusive results (about 1%) are left out. The entries come from a sample that favours actives as a whole. A number with no mark means an inactive call. No stated cut-off is given here; in the data, active means ROS induction above about 79% (passing the limit was not always enough); inconclusive means no clear call, values can overlap the other calls.

A short description of this assay: ROS inducers in U2OS cancer cells, primary screen, cell-based, H2DCF-DA fluorescence (AID 624156).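 Further: 0% = DMSO vehicle median and 100% = reference compound median.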 Conditions: at 10 µM, stronger effect = higher value.
With `C[C@H](CO)N1C[C@H](C)[C@H](CN(C)C(=O)Nc2ccc(C(F)(F)F)cc2)Oc2ccc(NC(=O)Nc3ccccc3)cc2C1=O`, the ROS induction (% of piperlongumine) is 84% (active).
`N#CC(C(=O)Nc1cccc(C(F)(F)F)c1)=C1CCCCCC1`: the ROS induction (% of piperlongumine) is 14.7%.
The same measure for `O=C1N(CCS(=O)(=O)c2ccccc2)Cc2ccccc2[C@H]2OC(c3ccc(OCCCO)cc3)=N[C@@]12CCS(=O)(=O)c1ccccc1`: 141% (active).
For the molecule `COc1ccc(NS(=O)(=O)c2ccc3c4c(cccc24)C(=O)S3)cc1`, the ROS induction (% of piperlongumine) was 35.7%.
The same measure for `CC1CCCC(C)N1C(=O)c1cc2c(s1)-c1ccccc1OC2` (stereo unspecified): -1.02%; for `O=C1O[C@@H](c2ccccc2)[C@@H](c2ccccc2)N2[C@@H](c3ccc(OCCO)cc3)[C@]3(C(=O)Nc4ccc(C#CCCO)cc43)[C@@H](C(=O)O)[C@H]12`: 0.895%.
The figure for `O=C(c1cncc(NS(=O)(=O)c2ccc(Cl)cc2)c1)N1CCN(Cc2ccccc2)CC1` is 41.7%; for `C[C@@H]1CN([C@H](C)CO)C(=O)Cc2cc(NC(=O)Nc3ccccc3)ccc2O[C@@H]1CN(C)Cc1ccc(C(F)(F)F)cc1` it is 23.2%.
As for `C[C@@H]1CCCCO[C@H](CN(C)S(=O)(=O)c2cccs2)[C@@H](C)CN([C@H](C)CO)C(=O)c2cc(NC(=O)Nc3ccccc3)ccc2O1`, the ROS induction (% of piperlongumine) is 37.3%.
The same measure for `Cc1ccc(Nc2cc(C(=O)NCC3CCCO3)c3ccccc3n2)cc1C` (stereo unspecified): 1.21%.
For `CO[C@H]1O[C@H](CO)[C@@H](OC(=O)Nc2ccccc2-c2ccccc2)[C@H](OC(=O)Nc2ccccc2)[C@H]1OC(=O)Nc1ccccc1`, the ROS induction (% of piperlongumine) is 132% (active).
Take `COC(=O)c1c(C)nc(C)c(C(=O)OC)c1-c1csc(S(=O)(=O)/N=C/N(C)C)c1`: the ROS induction (% of piperlongumine) is -10.2%.
With `CN(C(=O)c1noc2c1CSc1ccccc1-2)c1cccc(C(F)(F)F)c1`, the ROS induction (% of piperlongumine) is -4.5%.
In the case of `S=C(NCCc1ccc(Cl)cc1)Nc1ccccc1`, the ROS induction (% of piperlongumine) is -13.7%.
The same measure for `O=C(O)c1ccc(S(=O)(=O)c2ccc(Cl)cc2)cc1`: -2.87%.
Regarding `Cc1cccc(NC(=S)N2CCn3cccc3C2c2cccs2)c1` (stereo unspecified), the ROS induction (% of piperlongumine) is -3.68%.
The figure for `CCCC(O)C#Cc1cnc2c(c1)C(=O)N([C@H](C)CO)C[C@H](C)[C@H](CN(C)Cc1ccc(F)cc1)O2` (stereo partly specified) is 94.3% (active).
The same measure for `COc1ccc(NS(=O)(=O)c2ccc(OCC(F)(F)F)c(C#N)c2OCC(F)(F)F)cc1`: -8.52%.
As for `O=C(Nc1ccccc1Cl)c1ccccc1S(=O)(=O)c1ccccc1[N+](=O)[O-]`, the ROS induction (% of piperlongumine) was 134% (active).
The figure for `C[C@@H]1CN([C@H](C)CO)C(=O)c2cccc(NC(=O)c3nc4ccccc4s3)c2O[C@H]1CN(C)Cc1ccccc1` is 10.3%; for `CCCN(c1ccccc1OC)S(=O)(=O)c1cc(Br)cnc1N` it is 1.12%; for `Cn1c(=NC(=O)CCOc2ccccc2)sc2cc(Br)ccc21` it is 1.27%.
The same measure for `C[C@H]1CN([C@@H](C)CO)C(=O)Cc2cc(NS(=O)(=O)c3cn(C)cn3)ccc2O[C@H]1CN(C)C(=O)Nc1ccc(F)cc1`: 29.3%; for `C[C@@H]1CN([C@H](C)CO)C(=O)c2cc(NS(=O)(=O)c3cccs3)ccc2O[C@H]1CN(C)Cc1ccncc1`: 26%; for `CNC[C@@H]1Oc2c(NC(=O)Nc3ccccc3)cccc2C(=O)N([C@@H](C)CO)C[C@@H]1C`: -4.47%.
The figure for `CCC/C=C/C(=O)OC1C(O)C23C(O)OC4(CCC5C6(C)CCC(OC7OC(C(=O)O)C(O)C(OC8OC(CO)C(O)C(O)C8OC8OC(C)C(O)C(O)C8OC8OCC(O)C(O)C8O)C7OC7OC(CO)C(O)C(O)C7O)C(C)(C)C6CCC5(C)C4(C)CC2OC(C)=O)C3CC1(C)C` (stereo unspecified) is -31.6%; for `C[C@@H]1CCCCO[C@@H](CN(C)C(=O)NC2CCCCC2)[C@@H](C)CN([C@H](C)CO)C(=O)c2cc(NC(=O)CCC(F)(F)F)ccc2O1` it is 37.6%; for `COC(=O)[C@]1(Cc2ccccc2CN=[N+]=[N-])N=C(c2ccc(OCCCO)cc2)O[C@@H]1c1ccccc1CN=[N+]=[N-]` it is 86.1% (active).
Regarding `CCOC(=O)c1c(C)nn(-c2ncccc2NC(=O)CCC(=O)O)c1C`, the ROS induction (% of piperlongumine) was -11.2%.
The same measure for `CCOC(=O)N1CCC(NC(=O)NCc2noc3ccccc23)CC1`: -11.6%.
The figure for `C[C@H](CO)N1C[C@H](C)[C@H](CN(C)Cc2ccccc2)Oc2ncc(-c3ccccc3)cc2C1=O` is 3.81%; for `COc1cccc(-c2cnc3c(c2)C(=O)N([C@H](C)CO)C[C@H](C)[C@H](CN(C)Cc2ccncc2)O3)c1` it is 32.7%.
The same measure for `CCC(=O)Nc1ccccc1C(=O)Nc1ccccc1`: 10.3%.
Consider `Cc1sc2ncnc(SCC(=O)Nc3ccccc3)c2c1-c1ccccc1`, for which the ROS induction (% of piperlongumine) is -2.63%.
The figure for `C[C@@H]1CN([C@H](C)CO)C(=O)Cc2cc(NC(=O)Cc3ccccc3)ccc2O[C@@H]1CN(C)Cc1ccccc1` is 35.5%.
The same measure for `C[C@@H]1CN([C@@H](C)CO)C(=O)c2cc(NC(=O)CCCN(C)C)ccc2O[C@H]1CN(C)Cc1ccccc1`: -15.8%; for `O=C(N/N=C/c1cc(F)ccc1O)c1ccccc1O`: -13.6%.
The figure for `Cc1noc(C)c1NC(=O)N(C)C[C@H]1Oc2ccc(NC(=O)C3CCCCC3)cc2CC(=O)N([C@@H](C)CO)C[C@H]1C` is -5.41%; for `CC(C)CC(C(=O)O)N1C(=O)c2ccccc2C1=O` (stereo unspecified) it is -9.51%.
Take `O=C1CSc2ccccc2N1Cc1ccc(Cl)cc1`: the ROS induction (% of piperlongumine) is 2.65%.
The figure for `COC(=O)c1ccc(NCc2cc(O)ccc2O)cc1` is 10.2%; for `C[C@@H]1CCCCO[C@@H](CN(C)S(=O)(=O)c2cccs2)[C@@H](C)CN([C@H](C)CO)C(=O)c2cc(NC(=O)Nc3ccc4c(c3)OCO4)ccc2O1` it is 91.3% (active); for `CC(=NCc1ccco1)C1=C(O)c2ccccc2C1=O` it is 146% (active).
Consider `O=C(CSc1nc(-c2cccs2)cc(C(F)(F)F)n1)OCCCc1ccccc1`, for which the ROS induction (% of piperlongumine) is 1.26%.
`COc1ccc(CCNC(=O)c2cc3ccccc3c(=O)o2)cc1OC`: the ROS induction (% of piperlongumine) was 19.8%.
With `CC(=O)Nc1ccc(Nc2c3c4c(cccc4[nH]c2=O)C(=O)c2ccccc2-3)cc1`, the ROS induction (% of piperlongumine) was 105% (active).
With `COC(=O)C(CC#Cc1ccc2c(c1)[C@]1(C(=O)N2)[C@H](c2ccccc2OCCO)N2[C@H](c3ccccc3)[C@H](c3ccccc3)OC(=O)[C@H]2[C@@H]1C(N)=O)C(=O)OC`, the ROS induction (% of piperlongumine) was 447% (active).
For `COc1ccccc1N(CC(=O)Nc1ccc(C(F)(F)F)cc1)S(C)(=O)=O`, the ROS induction (% of piperlongumine) is 4.82%.
Consider `O=C(CN(Cc1ccc(Cl)cc1Cl)S(=O)(=O)c1ccccc1)N1CCCC1`, for which the ROS induction (% of piperlongumine) was -2.84%.
The figure for `CCc1cccc(O[C@@H]2O[C@@H]3COC(c4ccccc4)O[C@H]3[C@H](O)[C@H]2NC(C)=O)c1` (stereo partly specified) is -15.2%; for `O=C(CCCCC(=O)N/N=C/c1ccc[nH]1)NO` it is -11.8%; for `C[C@@H]1CN([C@H](C)CO)C(=O)Cc2cc(NC(=O)Nc3ccccc3)ccc2O[C@H]1CN(C)Cc1ccc(Cl)c(Cl)c1` it is 13.3%.
The figure for `C[C@H](CO)N1C[C@H](C)[C@@H](CN(C)C(=O)Nc2ccc3c(c2)OCO3)Oc2c(cccc2N(C)C)C1=O` is 6.93%.
The same measure for `COC(=O)c1sccc1NC(=O)Cc1noc2ccc(C)cc12`: -3.41%; for `C[C@H](CO)N1C[C@H](C)[C@H](CN(C)C(=O)NC2CCCC2)Oc2ncc(-c3ccc(F)cc3)cc2C1=O`: 14.3%.
For `Cn1c(=O)c2c(nc(SCC(=O)NC(C)(C)C)n2Cc2ccccc2F)n(C)c1=O`, the ROS induction (% of piperlongumine) was 0.779%.
The same measure for `NS(=O)(=O)c1ccc(CCNC2=CC(=O)OC23CCCCC3)cc1`: -9.03%; for `O=C(Nc1ccc(-n2nncc2-c2ccccc2)cc1)c1ccc(S(=O)(=O)N2CCCCC2)cc1`: 51.9%; for `C[C@@H]1CN([C@H](C)CO)C(=O)Cc2cc(NS(=O)(=O)c3cccs3)ccc2O[C@@H]1CN(C)Cc1ccc(C(=O)O)cc1`: 11.6%.
Consider `Cc1cc(C(=O)Nc2cccc3c2O[C@@H](CN(C)Cc2ccc(C(=O)Nc4ccccc4N)cc2)[C@H](C)CN([C@@H](C)CO)C3=O)n(C)n1`, for which the ROS induction (% of piperlongumine) is 29%.
The figure for `Brc1ccc(/C=N/n2cnnc2SCc2ccccc2)cc1` is 2.37%.
As for `Cc1cccc(N2CCN(C(=O)CC3(CC4=NS(=O)(=O)c5ccccc5N4)CCCC3)CC2)c1C`, the ROS induction (% of piperlongumine) is 172% (active).
The same measure for `CC1CCC(NC(=O)c2ccccc2C(=O)O)CC1` (stereo unspecified): -7.64%; for `CC1CCN(S(=O)(=O)c2ccc(Cl)c(C(=O)Nc3ccccc3[N+](=O)[O-])c2)CC1`: -11.1%.
The figure for `O=C(NC1CCCCCCC1)c1cccs1` is -3.89%; for `Cc1cccc(NC(=O)c2nnn(-c3cccc(C(F)(F)F)c3)c2N)c1` it is -17.1%; for `Cc1nc2ccccn2c1-c1ccnc(SCC(=O)c2ccc(Cl)cc2)n1` it is 102% (active).
On to `CCn1c(SCC(=O)c2ccc(OC)cc2)nnc1-c1ccccc1F`, for which the ROS induction (% of piperlongumine) was -17.9%.
The same measure for `C=CCn1c(SCc2nnc(SCC(=O)c3ccc(Cl)cc3)o2)nnc1-c1ccccc1`: -1.34%; for `CC(C)C1N=C2c3ccccc3N=C(SCC(=O)c3ccc(Br)cc3)N2C1=O` (stereo unspecified): 63.2%; for `C=C1C(=O)O[C@H]2C3=C(C)C[C@H](OC(C)=O)C[C@]3(C)CC[C@@H]12`: 210% (active).
The figure for `FC(F)(F)c1cccc(NC(=S)Nc2cc(-c3cccs3)[nH]n2)c1` is -6.71%; for `COc1ccc(CNCC2(c3ccccc3)CCCC2)cc1` it is 4.91%.
For the molecule `c1ccc(Cc2nc3c4c5c(sc4ncn3n2)CCCC5)cc1`, the ROS induction (% of piperlongumine) is 20.6%.
The same measure for `COC(=O)/C=C1\SC(=NC(=O)c2ccc(F)cc2)NC1=O`: 1.03%.
The figure for `COc1ccc(C=Nc2ccc(C(C)(C)C)cc2)cc1` is -6.06%.
The figure for `Cc1noc(C)c1NC(=O)N(C)C[C@H]1Oc2ccc(NC(=O)Nc3ccc(C(F)(F)F)cc3)cc2CC(=O)N([C@@H](C)CO)C[C@@H]1C` is 87.8% (active); for `C=CCNC(=O)[C@H]1[C@@H]2C(=O)O[C@@H](c3ccccc3)[C@@H](c3ccccc3)N2[C@@H](c2ccccc2OCCO)[C@]12C(=O)N(C(=O)OCCOC)c1ccc(C#Cc3ccc(OC)cc3)cc12` it is 15.7%.
On to `c1ccc(Nc2ncnc3sc(-c4ccccc4)cc23)cc1`, for which the ROS induction (% of piperlongumine) was 130% (active).
With `C[C@H](CO)N1C[C@H](C)[C@H](CN(C)C(=O)Nc2ccc(C(F)(F)F)cc2)Oc2ccc(NS(=O)(=O)c3cn(C)cn3)cc2CC1=O`, the ROS induction (% of piperlongumine) was 125% (active).
The figure for `COc1ccc(C2NNC(=S)S2)cc1` (stereo unspecified) is -8.92%.
